# ChEMBL document CHEMBL3988442, “University of Dundee, Small-Polar-MMV Screening Library” (2021)
# The whole screen tested about 66,000 compounds, of which about 960 (1.5%) showed an effect of 50% or more. This is one part of a sample in which strong results are shown more often than they occur.
# Test system: Trypanosoma brucei
# Assay: Trypanosoma brucei 72 hour study
# Type: functional, organism-based
# Set-up: scale not given: in the data most compounds retested in dose-response had high values
smiles,measurement,setting,value
Cc1nn(C)c(N2CCOCC2)c1CNC1CCc2cc(F)ccc21.Cl (centres undefined),Percent Effect,"30.3 µM, […]",2.572%
O=C(c1ccccn1)N1CCCC(c2cc(C(F)F)n3ncnc3n2)C1 (centres undefined),Percent Effect,"30.3 µM, […]",-6.514%
CN(C)CCn1c2c(ccc1=O)CCN(C(=O)c1cccs1)CC2.O=C(O)C(F)(F)F,Percent Effect,"30.3 µM, […]",-37.11%
CC(C)NC(=O)CC1COC2(CCN(Cc3ccco3)CC2)C1 (centres undefined),Percent Effect,"30.3 µM, […]",-14.26%
Cn1ccc(C(=O)NC2CCC23CCN(Cc2ccc(F)cc2)CC3)c1.O=C(O)C(F)(F)F (centres undefined),Percent Effect,"30 µM, 30.03 µM",3.839%
COCCC(=O)N1CCc2nc(N3CCOCC3)nc(NC(C)C)c2C1,Percent Effect,"30.3 µM, […]",-26.7%
CC(C)Nc1nc(N2CCCC2)nc2c1CN(C(C)C)CC2,Percent Effect,"30 µM, 30.03 µM",99.66%
CC(C)Nc1nc(N2CCCC2)nc2c1CN(c1ncc(F)cn1)CC2,Percent Effect,"30.3 µM, […]",99.94%
CC(C)Nc1nc(N2CCCC2)nc2c1CN(S(C)(=O)=O)CC2,Percent Effect,"30.3 µM, […]",-6.542%
CCCN1CCc2nc(N3CCOCC3)nc(NC(C)C)c2C1,Percent Effect,"30.3 µM, […]",-24.43%
CC(C)CC(=O)N1CCc2nc(N3CCOCC3)nc(NC(C)C)c2C1,Percent Effect,"30 µM, 30.03 µM",21.8%
CCC(C)N1CCc2nc(N3CCCC3)nc(NC(C)C)c2C1 (centres undefined),Percent Effect,"30.3 µM, […]",80.67%
CC(C)Nc1nc(N2CCCC2)nc2c1CN(C)CC2,Percent Effect,"30.3 µM, […]",-8.686%
CC(C)Nc1nc(N2CCCC2)nc2c1CCN(S(C)(=O)=O)CC2.O=C(O)C(F)(F)F.O=C(O)C(F)(F)F,Percent Effect,"30.3 µM, […]",-7.363%
CCN1CCc2nc(N3CCOCC3)nc(NC(C)C)c2C1,Percent Effect,"30.3 µM, […]",-20.31%
CC(C)Nc1nc(N2CCOCC2)nc2c1CN(CC(=O)N(C)C)CC2,Percent Effect,"30 µM, 30.03 µM",-12.25%
CC(C)CCN1CCc2nc(N3CCOCC3)nc(NC(C)C)c2C1,Percent Effect,"30.3 µM, […]",99.5%
COc1ccc(Oc2cc(CN)ccn2)cc1,Percent Effect,"30 µM, 30.03 µM",-27.14%
O=C1N(c2ccsc2)CCC12CCCN(c1ncc(F)cn1)C2 (centres undefined),Percent Effect,"30.3 µM, […]",6.515%
CC(C)(C)n1ncc(NCCc2ccccc2C(F)(F)F)c(Cl)c1=O,Percent Effect,"30 µM, 30.03 µM",-22.16%
COC(C)(C)C(=O)N1CCC(c2cc(CN(C)C)n(C)n2)CC1.Cl,Percent Effect,"30.3 µM, […]",-10.49%
Cc1ccc(CN2Cc3c(cnn3C)C(COCC3CC3)C2)s1 (centres undefined),Percent Effect,"30 µM, 30.03 µM",38.62%
CC(C)=CCN1C(=O)[C@H]2CC[C@@H]1CN(C(=O)CCc1nc(Cl)n[nH]1)C2,Percent Effect,"30 µM, 30.03 µM",-4.584%
COC(=O)CN1CC2(CCNCC2)COc2ccccc2S1(=O)=O.O=C(O)C(F)(F)F,Percent Effect,"30 µM, 30.03 µM",-19.66%
Br.CCOc1ccc(Br)cc1C1CCCN1 (centres undefined),Percent Effect,"30 µM, 30.03 µM",-44.26%
CC(C)OCCCN(CC(=O)N1CCNCC1)C(=O)c1ccc(F)cc1.O=C(O)C(F)(F)F,Percent Effect,"30 µM, 30.03 µM",-6.979%
Cc1nc(CN2CCc3nc(NC(C)C)nc(C)c3C2)cs1,Percent Effect,"30 µM, 30.03 µM",1.176%
Cc1nc(CN2CCc3nc(N4CCCC4)nc(NC(C)C)c3C2)cs1,Percent Effect,"30 µM, 30.03 µM",98.38%
CC(C)Nc1nc(N2CCOCC2)nc2c1CN(Cc1ccoc1)CC2,Percent Effect,"30 µM, 30.03 µM",8.067%
CN(CCOc1ccc(Cl)cc1)Cc1ccc(S(=O)(=O)N(C)C)o1,Percent Effect,"30 µM, 30.03 µM",-22.42%
Cn1nc(-c2ccc(Cl)cc2)c(Br)c1C(=O)O,Percent Effect,"30 µM, 30.03 µM",-21.18%
Cc1cccc(CN2C(=O)CCC23CCN(C(=O)N2CCCC2)CC3)n1.O=C(O)C(F)(F)F,Percent Effect,"30.3 µM, […]",-18.36%
Cc1cc(NCc2ccc(CO)cc2)n2nc(C)cc2n1,Percent Effect,"30 µM, 30.03 µM",21.61%
Cc1cc(NCc2ccc(O)cc2)n2nc(C)cc2n1,Percent Effect,"30 µM, 30.03 µM",9.404%
Cc1cc(NCc2cccnc2)n2nc(C)cc2n1,Percent Effect,"30 µM, 30.03 µM",51.67%
COCCN1CCc2ncnc(-c3ccccc3)c2CC1.O=C(O)C(F)(F)F,Percent Effect,"30.3 µM, […]",-87.22%
NC(=O)c1cccc(OCC(=O)NS(=O)(=O)c2ccc3c(c2)CCC3)c1,Percent Effect,"30.3 µM, […]",-4.37%
CCc1ncc(CN(C)C(=O)Nc2cccnc2N2CCCC2)s1,Percent Effect,"30 µM, 30.03 µM",50.09%
CN(Cc1ccco1)C(=O)Nc1cccnc1N1CCCC1,Percent Effect,"30.3 µM, […]",18.63%
CN(Cc1ccsc1)C(=O)Nc1cccnc1N1CCCC1,Percent Effect,"30 µM, 30.03 µM",-52.54%
O=C(O)C(F)(F)F.O=C(c1cc[nH]n1)N1CCC2(CC1)CC(Oc1cccnc1)CO2 (centres undefined),Percent Effect,"30 µM, 30.03 µM",-3.949%
COc1ccc(Cl)cc1NCC(=O)NCCNc1ncccn1,Percent Effect,"30.3 µM, […]",-3.8%
same,Percent Effect,"10 mM, 10 mM as filed; unlikely as a test dose",-45.51%
COc1cc(CNC(=O)CNc2cc(Cl)ccc2OC)ccn1,Percent Effect,"30 µM, 30.03 µM",-27.18%
COc1ccc(Cl)cc1NCC(=O)NCc1cccnc1OC,Percent Effect,"30.3 µM, […]",74.82%
same,Percent Effect,"10 mM, 10 mM as filed; unlikely as a test dose",-40.14%
CS(=O)(=O)NCc1nnc2n1CCN(Cc1cccs1)CC2.O=C(O)C(F)(F)F,Percent Effect,"30.3 µM, […]",-150.1%
Cc1ccc(N2CCC3(CC2)COCCN(c2nccs2)C3)nn1.O=C(O)C(F)(F)F.O=C(O)C(F)(F)F,Percent Effect,"30 µM, 30.03 µM",-12.93%
CCS(=O)(=O)N1CCC2(CC1)COC(COc1cccnc1)C2.O=C(O)C(F)(F)F (centres undefined),Percent Effect,"30.3 µM, […]",1.349%
O=C(c1ccccn1)N1CCC2(CC1)COC(COc1cccnc1)C2 (centres undefined),Percent Effect,"30 µM, 30.03 µM",52.19%
Cc1ccc(C(=O)N2CCC3(CC2)COC(COc2ccccn2)C3)o1.O=C(O)C(F)(F)F (centres undefined),Percent Effect,"30.3 µM, […]",15.32%
CCOCC1CC2(CCN(C(=O)c3ccccn3)CC2)CO1.O=C(O)C(F)(F)F (centres undefined),Percent Effect,"30.3 µM, […]",13.92%
Cc1ccc(C(=O)N2CCC3(CC2)COC(COc2cccnc2)C3)o1.O=C(O)C(F)(F)F (centres undefined),Percent Effect,"30 µM, 30.03 µM",51.84%
O=C(O)C(F)(F)F.O=C(c1ccccn1)N1CCC2(CC1)COC(COCC1CC1)C2 (centres undefined),Percent Effect,"30 µM, 30.03 µM",39.74%
O=C(O)C(F)(F)F.O=C([C@H]1CCCO1)N1CCCC2(COCCN(c3ccccc3)C2)C1 (some centres undefined),Percent Effect,"30.3 µM, […]",-14.49%
c1ccc(C(CC2CN(Cc3c[nH]cn3)CCO2)c2ccccc2)cc1 (centres undefined),Percent Effect,"30.3 µM, […]",18.17%
CC(=O)N1C[C@@H](c2ccsc2)[C@@H]2CN(Cc3ccccc3C)CC[C@@H]21,Percent Effect,"30.3 µM, […]",-10.13%
CC(=O)N1CCCn2nc(CNC(=O)N3CCCCC3)cc2C1,Percent Effect,"30 µM, 30.03 µM",-45.6%
COC(=O)NCc1cc2n(n1)CCCN(C(C)=O)C2,Percent Effect,"30 µM, 30.03 µM",54.27%
CC(=O)N1CCCn2nc(CNS(=O)(=O)N3CCCCCC3)cc2C1,Percent Effect,"30 µM, 30.03 µM",-5.109%
O=C(c1cccs1)N1CCC2(C1)c1ccccc1S(=O)(=O)N2CC1CC1 (centres undefined),Percent Effect,"30 µM, 30.03 µM",16.77%
Cc1ccc(CC(NC(=O)CN(C)C2CC2)c2ccccn2)cc1 (centres undefined),Percent Effect,"30 µM, 30.03 µM",99.62%
CCCC(=O)NC(Cc1ccc(C)cc1)c1ccccn1 (centres undefined),Percent Effect,"30 µM, 30.03 µM",-30.99%
CSCC(=O)NC(Cc1ccc(C)cc1)c1ccccn1 (centres undefined),Percent Effect,"30 µM, 30.03 µM",-45.46%
